# Assay results as given in ChEMBL document CHEMBL2218924, “A broad activity screen in support of a chemogenomic map for kinase signalling research and drug discovery” (Biochem J, 2013).
# Tests used:
# [1] = target: T1, Ephrin type-A receptor 3 (Homo sapiens) (UniProt P29320); details: at 10 µM
# T1 sequence (whole entry): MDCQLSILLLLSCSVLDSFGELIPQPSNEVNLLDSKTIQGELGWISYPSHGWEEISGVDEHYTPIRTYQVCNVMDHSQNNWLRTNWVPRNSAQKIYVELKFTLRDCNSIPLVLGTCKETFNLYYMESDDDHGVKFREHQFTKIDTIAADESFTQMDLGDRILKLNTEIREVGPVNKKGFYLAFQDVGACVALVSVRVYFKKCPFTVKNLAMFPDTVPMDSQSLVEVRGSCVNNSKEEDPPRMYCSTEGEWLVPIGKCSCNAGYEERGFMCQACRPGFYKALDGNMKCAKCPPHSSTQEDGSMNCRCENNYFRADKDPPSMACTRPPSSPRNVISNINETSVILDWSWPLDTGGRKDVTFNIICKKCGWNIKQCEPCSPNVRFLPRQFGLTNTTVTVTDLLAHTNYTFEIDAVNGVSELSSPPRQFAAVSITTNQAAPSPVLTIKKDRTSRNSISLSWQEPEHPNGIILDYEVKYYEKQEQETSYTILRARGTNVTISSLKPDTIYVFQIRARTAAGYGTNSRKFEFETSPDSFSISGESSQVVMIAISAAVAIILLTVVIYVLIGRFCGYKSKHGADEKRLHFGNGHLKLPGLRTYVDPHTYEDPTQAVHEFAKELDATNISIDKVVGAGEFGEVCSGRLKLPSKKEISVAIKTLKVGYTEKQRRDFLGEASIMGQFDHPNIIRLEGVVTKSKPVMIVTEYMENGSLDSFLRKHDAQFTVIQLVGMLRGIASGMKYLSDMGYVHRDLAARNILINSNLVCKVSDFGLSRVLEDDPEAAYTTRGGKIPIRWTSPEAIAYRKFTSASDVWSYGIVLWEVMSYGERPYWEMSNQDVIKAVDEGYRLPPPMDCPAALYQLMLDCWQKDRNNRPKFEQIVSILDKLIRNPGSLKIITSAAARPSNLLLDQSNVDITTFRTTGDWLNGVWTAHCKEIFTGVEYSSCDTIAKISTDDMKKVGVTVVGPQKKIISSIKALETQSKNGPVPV
# [2] = target: Ephrin type-A receptor 4 (Homo sapiens) (UniProt P54764); details: at 1 µM
# [3] = target: Ephrin type-A receptor 4 (Homo sapiens) (UniProt P54764); details: at 10 µM
# [4] = target: Ephrin type-A receptor 5 (Homo sapiens) (UniProt P54756); details: at 1 µM
# [5] = target: Ephrin type-A receptor 5 (Homo sapiens) (UniProt P54756); details: at 10 µM
# [6] = target: Ephrin type-A receptor 7 (Homo sapiens) (UniProt Q15375); details: at 1 µM
# [7] = target: Ephrin type-A receptor 7 (Homo sapiens) (UniProt Q15375); details: at 10 µM
# [8] = target: T2, Ephrin type-A receptor 8 (Homo sapiens) (UniProt P29322); details: at 1 µM
# T2 sequence (whole entry): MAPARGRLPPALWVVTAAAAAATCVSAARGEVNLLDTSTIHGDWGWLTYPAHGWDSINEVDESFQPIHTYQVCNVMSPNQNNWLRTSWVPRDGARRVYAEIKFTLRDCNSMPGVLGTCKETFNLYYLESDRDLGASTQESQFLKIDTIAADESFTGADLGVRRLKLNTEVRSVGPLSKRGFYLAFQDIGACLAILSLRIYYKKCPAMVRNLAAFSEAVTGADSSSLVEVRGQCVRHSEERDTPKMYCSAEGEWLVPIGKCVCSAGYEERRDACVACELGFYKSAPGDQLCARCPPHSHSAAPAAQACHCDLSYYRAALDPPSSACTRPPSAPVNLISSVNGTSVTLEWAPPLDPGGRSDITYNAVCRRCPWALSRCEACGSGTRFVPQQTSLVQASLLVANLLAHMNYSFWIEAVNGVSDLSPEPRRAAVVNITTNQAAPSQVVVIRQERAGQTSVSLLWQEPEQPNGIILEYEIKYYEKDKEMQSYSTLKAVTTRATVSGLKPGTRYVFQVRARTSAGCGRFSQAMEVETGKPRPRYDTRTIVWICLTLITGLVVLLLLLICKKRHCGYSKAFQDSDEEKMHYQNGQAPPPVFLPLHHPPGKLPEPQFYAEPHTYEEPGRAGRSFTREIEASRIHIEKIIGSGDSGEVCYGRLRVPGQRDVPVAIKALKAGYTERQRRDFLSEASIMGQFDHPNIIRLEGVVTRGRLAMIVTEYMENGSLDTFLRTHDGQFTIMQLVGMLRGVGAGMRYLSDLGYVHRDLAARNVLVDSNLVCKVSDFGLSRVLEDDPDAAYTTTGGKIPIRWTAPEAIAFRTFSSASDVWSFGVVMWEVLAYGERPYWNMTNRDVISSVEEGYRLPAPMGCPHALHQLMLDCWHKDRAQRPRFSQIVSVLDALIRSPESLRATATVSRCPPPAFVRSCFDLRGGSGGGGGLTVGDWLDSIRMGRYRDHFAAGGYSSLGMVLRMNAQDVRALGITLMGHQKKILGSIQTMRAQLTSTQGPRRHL
# [9] = target: T2, Ephrin type-A receptor 8 (Homo sapiens); details: at 10 µM
# [10] = target: T3, Ephrin type-B receptor 1 (Homo sapiens) (UniProt P54762); details: at 1 µM
# T3 sequence (whole entry): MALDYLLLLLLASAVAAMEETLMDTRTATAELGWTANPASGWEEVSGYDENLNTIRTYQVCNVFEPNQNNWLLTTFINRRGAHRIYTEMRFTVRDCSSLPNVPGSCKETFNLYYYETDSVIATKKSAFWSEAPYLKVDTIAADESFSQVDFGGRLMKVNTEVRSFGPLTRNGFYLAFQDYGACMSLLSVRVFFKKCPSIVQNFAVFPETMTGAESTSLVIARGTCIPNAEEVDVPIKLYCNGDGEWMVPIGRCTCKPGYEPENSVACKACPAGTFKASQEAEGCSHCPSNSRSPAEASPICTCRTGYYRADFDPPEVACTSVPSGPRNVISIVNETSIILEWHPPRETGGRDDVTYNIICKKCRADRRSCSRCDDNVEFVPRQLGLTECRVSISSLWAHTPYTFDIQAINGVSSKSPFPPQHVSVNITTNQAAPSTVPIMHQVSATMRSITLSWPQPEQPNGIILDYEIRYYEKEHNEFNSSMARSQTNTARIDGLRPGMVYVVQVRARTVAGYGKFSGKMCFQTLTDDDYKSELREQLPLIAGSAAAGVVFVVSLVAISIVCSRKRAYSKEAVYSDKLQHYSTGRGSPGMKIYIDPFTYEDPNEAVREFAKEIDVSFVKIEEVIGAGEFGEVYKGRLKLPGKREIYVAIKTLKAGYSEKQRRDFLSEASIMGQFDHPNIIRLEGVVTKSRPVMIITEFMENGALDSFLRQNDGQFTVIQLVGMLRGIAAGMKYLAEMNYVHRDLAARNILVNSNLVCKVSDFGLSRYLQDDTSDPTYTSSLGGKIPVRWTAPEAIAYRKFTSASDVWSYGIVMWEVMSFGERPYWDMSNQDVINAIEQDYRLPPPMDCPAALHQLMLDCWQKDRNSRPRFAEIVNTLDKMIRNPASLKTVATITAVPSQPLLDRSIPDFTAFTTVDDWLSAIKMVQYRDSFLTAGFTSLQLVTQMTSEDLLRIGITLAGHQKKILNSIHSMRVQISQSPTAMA
# Ephrin type-A receptor 5 (Homo sapiens), sequence (P54756 whole entry): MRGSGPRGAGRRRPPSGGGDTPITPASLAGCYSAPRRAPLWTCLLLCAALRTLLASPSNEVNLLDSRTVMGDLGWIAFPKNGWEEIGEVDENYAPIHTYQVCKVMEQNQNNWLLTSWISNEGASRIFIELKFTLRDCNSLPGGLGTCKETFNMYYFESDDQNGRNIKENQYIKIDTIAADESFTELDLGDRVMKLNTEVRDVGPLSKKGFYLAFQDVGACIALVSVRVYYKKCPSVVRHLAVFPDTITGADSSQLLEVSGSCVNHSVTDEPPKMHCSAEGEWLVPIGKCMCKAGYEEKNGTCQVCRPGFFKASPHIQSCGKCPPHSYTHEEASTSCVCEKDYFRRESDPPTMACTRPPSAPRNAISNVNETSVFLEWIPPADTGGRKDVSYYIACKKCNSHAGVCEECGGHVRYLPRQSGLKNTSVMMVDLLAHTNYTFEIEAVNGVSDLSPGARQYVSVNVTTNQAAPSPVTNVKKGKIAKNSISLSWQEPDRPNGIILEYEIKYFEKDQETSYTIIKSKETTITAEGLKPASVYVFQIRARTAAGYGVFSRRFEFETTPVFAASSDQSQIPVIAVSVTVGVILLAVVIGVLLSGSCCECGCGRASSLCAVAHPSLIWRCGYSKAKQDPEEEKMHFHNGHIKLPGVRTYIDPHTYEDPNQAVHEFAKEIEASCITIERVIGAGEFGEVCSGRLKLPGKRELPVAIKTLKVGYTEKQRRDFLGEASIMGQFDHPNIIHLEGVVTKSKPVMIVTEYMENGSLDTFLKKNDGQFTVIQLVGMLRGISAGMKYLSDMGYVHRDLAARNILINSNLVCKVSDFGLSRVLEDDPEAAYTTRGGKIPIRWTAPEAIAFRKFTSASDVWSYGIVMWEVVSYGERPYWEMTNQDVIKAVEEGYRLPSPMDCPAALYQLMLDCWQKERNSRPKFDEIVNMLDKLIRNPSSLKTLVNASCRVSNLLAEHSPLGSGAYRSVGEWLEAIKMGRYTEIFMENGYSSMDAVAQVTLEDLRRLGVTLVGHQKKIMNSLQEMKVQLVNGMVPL
# Ephrin type-A receptor 4 (Homo sapiens), sequence (P54764 whole entry): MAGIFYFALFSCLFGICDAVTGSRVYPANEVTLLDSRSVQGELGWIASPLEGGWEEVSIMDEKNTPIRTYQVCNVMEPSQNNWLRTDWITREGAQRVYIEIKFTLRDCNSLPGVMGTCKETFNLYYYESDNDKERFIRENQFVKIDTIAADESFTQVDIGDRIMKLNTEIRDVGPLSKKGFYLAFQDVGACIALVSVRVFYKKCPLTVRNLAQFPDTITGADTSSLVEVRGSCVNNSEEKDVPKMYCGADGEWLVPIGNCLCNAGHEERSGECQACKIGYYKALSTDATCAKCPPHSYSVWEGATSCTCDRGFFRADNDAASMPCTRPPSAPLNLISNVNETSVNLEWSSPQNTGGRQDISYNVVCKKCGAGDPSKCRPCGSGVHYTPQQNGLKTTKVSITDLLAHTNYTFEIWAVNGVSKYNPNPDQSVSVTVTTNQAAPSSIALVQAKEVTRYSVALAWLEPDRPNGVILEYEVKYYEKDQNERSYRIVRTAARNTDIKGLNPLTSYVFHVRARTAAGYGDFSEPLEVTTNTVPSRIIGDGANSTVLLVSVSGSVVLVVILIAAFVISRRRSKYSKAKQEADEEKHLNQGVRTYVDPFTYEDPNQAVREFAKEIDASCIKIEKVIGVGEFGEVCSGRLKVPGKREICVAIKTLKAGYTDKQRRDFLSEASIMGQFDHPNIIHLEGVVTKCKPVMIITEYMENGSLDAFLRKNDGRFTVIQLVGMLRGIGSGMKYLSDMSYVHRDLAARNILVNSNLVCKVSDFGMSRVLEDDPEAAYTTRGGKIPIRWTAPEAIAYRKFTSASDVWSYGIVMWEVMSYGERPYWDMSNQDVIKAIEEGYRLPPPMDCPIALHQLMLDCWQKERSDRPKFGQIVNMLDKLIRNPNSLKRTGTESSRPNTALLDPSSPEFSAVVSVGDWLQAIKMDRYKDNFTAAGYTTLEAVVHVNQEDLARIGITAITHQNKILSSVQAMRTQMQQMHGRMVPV
# Ephrin type-A receptor 7 (Homo sapiens), sequence (Q15375 28-998 limits assumed): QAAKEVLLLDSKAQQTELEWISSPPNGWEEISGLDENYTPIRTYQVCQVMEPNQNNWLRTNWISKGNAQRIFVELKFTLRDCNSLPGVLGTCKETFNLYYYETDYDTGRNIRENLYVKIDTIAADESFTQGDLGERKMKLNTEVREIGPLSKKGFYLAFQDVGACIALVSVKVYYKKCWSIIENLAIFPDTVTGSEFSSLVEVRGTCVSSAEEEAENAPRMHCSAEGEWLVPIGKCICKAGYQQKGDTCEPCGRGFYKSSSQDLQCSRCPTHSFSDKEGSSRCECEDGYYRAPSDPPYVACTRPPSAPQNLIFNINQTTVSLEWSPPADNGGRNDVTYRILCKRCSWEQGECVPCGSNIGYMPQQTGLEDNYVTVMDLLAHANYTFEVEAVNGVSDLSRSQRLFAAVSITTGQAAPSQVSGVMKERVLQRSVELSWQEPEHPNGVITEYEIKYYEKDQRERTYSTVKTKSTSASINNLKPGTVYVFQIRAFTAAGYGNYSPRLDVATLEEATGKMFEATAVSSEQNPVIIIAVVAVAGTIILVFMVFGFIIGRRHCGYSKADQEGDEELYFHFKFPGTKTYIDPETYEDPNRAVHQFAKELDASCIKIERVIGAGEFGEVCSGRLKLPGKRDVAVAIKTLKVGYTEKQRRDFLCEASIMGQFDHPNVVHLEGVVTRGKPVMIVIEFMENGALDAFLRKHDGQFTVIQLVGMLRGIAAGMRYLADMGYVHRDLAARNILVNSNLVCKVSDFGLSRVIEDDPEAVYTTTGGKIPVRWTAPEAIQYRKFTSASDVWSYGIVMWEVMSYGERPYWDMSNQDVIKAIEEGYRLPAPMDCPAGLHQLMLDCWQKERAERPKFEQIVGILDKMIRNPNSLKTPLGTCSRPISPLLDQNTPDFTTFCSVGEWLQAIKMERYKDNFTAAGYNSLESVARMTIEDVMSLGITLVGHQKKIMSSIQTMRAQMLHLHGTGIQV
compound,measurement,setting,value
COc1ccc(OC)c2c(=S)c3ccccc3[nH]c12,residual activity,[1],97%
same,residual activity,[2],100%
same,residual activity,[3],105%
same,residual activity,[4],101%
same,residual activity,[5],96%
same,residual activity,[6],92%
same,residual activity,[7],89%
same,residual activity,[8],96%
same,residual activity,[9],100%
same,residual activity,[10],97%
